Measurements taken from PubChem BioAssay AID1117319 (Southern Research Institute, 2015).
“And” between values parts separate entries of the source, which are not always exact repeats. Equal values may be shown once. The whole screen tested about 260,000 compounds, of which about 1,500 (0.58%) were called active. Roughly 5% stayed inconclusive and do not appear here.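 The calls were made as follows: active = inhibition above a set limit at one or more doses, reproduced on every date tested; inconclusive = results disagree between test dates, or hit never tested in dose response; inactive = the rest.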 Only a sample is shown. Potency and affinity values are given separately.

Biological target: Virion infectivity factor (Human immunodeficiency virus type 1 group M subtype B (isolate BH10)) + Virion infectivity factor (Human immunodeficiency virus type 1 group M subtype B (isolate BRU/LAI)) + Virion infectivity factor (Human immunodeficiency virus type 1 group M subtype B (isolate PCV12)) + Virion infectivity factor (Human immunodeficiency virus type 1 group M subtype B (isolate HXB2)) + DNA dC->dU-editing enzyme APOBEC-3G (Homo sapiens) (UniProt P69720+P69721+P69722+P69723+Q9HC16)
Experiment: inhibitors of Vif binding to APOBEC3G peptide, primary screen, biochemical, TR-FRET, GST-Vif 1-94, biotin-A3G peptide, dose response retest (AID 1117319);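 also: Vif residues 1-94 fused to GST binding biotinylated APOBEC3G peptide 110-148; 0% = full assay without inhibitor and 100% = GST in place of GST-Vif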
Conditions: stronger effect = higher value

inhibition, inactive:
CCCCNC(=O)CCn1nc(-c2ccccc2)c2ccccc2c1=O -4.86%
COc1ccc(-c2cc(-c3n[nH]c(=S)n3-c3cccc4ccccc34)[nH]n2)cc1 32.6%
Cc1nc2ccccn2c1-c1csc(NCc2ccco2)n1 5.14%
Cc1ccn2c(-c3csc(NCc4ccco4)n3)c(C)nc2c1 16.9%
CC(=O)Oc1ccccc1/C=C1\CCOC1=O 13.1%
O=C(NCCN1C(=O)S/C(=C\c2ccc(Cl)c(Cl)c2)C1=O)c1cnccn1 20.5%
O=C(c1cc([N+](=O)[O-])ccc1N1CCOCC1)N1CCN(c2ccc([N+](=O)[O-])cc2)CC1 11.3%
O=C(NCc1ccccc1)c1csc2c1CCCCC2 -0.06%
COc1ccccc1CNC(=O)c1csc2c1CCCC2 10.6%
[O-]/C(=C(\C(=S)Nc1ccc(SC(F)F)cc1)[n+]1ccccc1)c1ccc(Cl)cc1Cl -10.3%
COc1cccc(OC)c1C(=O)Nc1nc(-c2ccccc2)cs1 -5.24%
CC(NC(=O)COc1ccccc1Cl)c1ccccc1 (centres undefined) -5.9%
CCn1c(SCC(=O)NNC(=O)c2ccc(OC)cc2)nnc1-c1ccco1 -0.44%
CC(=O)Nc1ccc(/C(N=Nc2ccccc2)=N/N=C(N)N)cc1 16.3%
Oc1ccc(/C=N\Nc2nncc(-c3ccccc3)n2)cc1 -5.32%
O=C1c2cc(Br)ccc2OC2C=CC=CC12 (centres undefined) -11.4%
COc1cc(CNCCc2c[nH]c3ccccc23)ccc1OCc1ccc(F)cc1 12.4%
COc1cccc(CNCCc2c[nH]c3ccccc23)c1OCc1ccc(F)cc1 1.44%
COc1ccc(C(=Cc2cc(OC)c(OC)cc2[N+](=O)[O-])C(=O)O)cc1 2.43%
CCOC(=O)c1cc2c(C)n(-c3ccc(OCC)cc3)c(C)c2ccc1=O 27.2%
O=C(O)C1Nc2c(C(F)(F)F)ccc(Cl)c2C2C=CCC12 (centres undefined) 24.9%
O=C(O)C1Nc2c(Cl)cc(Cl)cc2C2C=CCC12 (centres undefined) 63.7%
O=[N+]([O-])c1c(O)c(Cl)cc(Cl)c1Cl (tested in a mixture with another compound) -1.68%
Cc1noc(C)c1COC(=O)c1cnc(Cl)c(Cl)c1 3.39%
O=C(O)C12CC3CC(C1)CC(n1cnc(Cl)n1)(C3)C2 23.7%
Cc1nnc(Oc2ccccc2F)c2ccccc12 0.32%
Cc1cc(C)c2c(c1)C1C=CCC1C(c1ccc(S(=O)(=O)N3CCOCC3)cc1)N2 (centres undefined) 27.8% and -8.85%
Cc1cc(C)c(NC(=O)c2ccc(S(=O)(=O)N3CCOCC3)cc2)c(C)c1 -5.2%
Cc1ccc(CN2CC(C(=O)Nc3cccc(S(=O)(=O)N4CCCCC4)c3)CC2=O)cc1 (centres undefined) 14.4%
COc1ccc(-c2cc(C(=O)N/N=C/c3ccc4c(c3)OCO4)c3ccccc3n2)c(OC)c1 -3.1%
COc1ccc(/C=N/NC(=O)c2cc(-c3ccccc3OC)nc3ccccc23)cc1COC(C)=O -2.13%
CC(C)(C)c1cc(C(=O)Nc2ccccc2)ccn1 11.4%
Cc1ccccc1C(=O)O/N=C(\c1ccccc1)c1ccccn1 5.71%
O=C(O)c1ccc2c(c1)-c1cc(C(=O)O)ccc1S2(=O)=O -4.26%
Cc1ccn2cc(C34CC5CC(CC(C5)C3)C4)nc2c1 17%
Cc1nonc1-c1csc(N)n1 -6.95%
COc1cc(NC(=O)CSc2ccc(-c3ccco3)nn2)cc(OC)c1 0.78%
CN(CCO)c1cc(Sc2nc3ccccc3s2)c2nonc2c1[N+](=O)[O-] 1.28%
Cc1ccc(Sc2cc(NCCCO)c([N+](=O)[O-])c3nonc23)cc1 9.02%
CCC(=O)OCCNc1cc(Sc2nc3ccccc3s2)c2nonc2c1[N+](=O)[O-] 5.25%
CCN(CC)c1cc(NCCO)c([N+](=O)[O-])c2nonc12 0.97%
CCC(=O)OCCNc1cc(SCCC(=O)OC)c2nonc2c1[N+](=O)[O-] 20%
CCC(=O)OCCNc1cc(Sc2nccn2C)c2nonc2c1[N+](=O)[O-] -4.53%
CC(=O)OCCCNc1cc(Sc2ccc(C)cc2)c2nonc2c1[N+](=O)[O-] 15.4%
CC(C)CCSc1cc(NCCO)c([N+](=O)[O-])c2nonc12 -1.66%
CCCN1CCc2c(sc(NC(=O)CCS(=O)(=O)c3ccccc3)c2C(N)=O)C1 0.13%
CCOC(NC(=O)c1ccccc1)C(NC(=O)c1ccccc1)OCC (centres undefined) -1.18%
COc1ccccc1CC(O)CC1c2c(cc3c(c2OC)OCO3)CCN1C (centres undefined) -0.54%
CC(=O)c1cc(C)ccc1OC(=O)c1cccc2nc(C)oc12 3.65%
COC(=O)c1ccccc1N=Nc1c(C)n[nH]c1C -7.02%
COC(=O)CN1C(=O)C2(OCCCO2)c2cc(Br)ccc21 -2.05% and -8.37%
CN1CCN(C(=O)c2cc3c(C(F)(F)F)nn(C)c3s2)CC1 6.37%
O=C(COc1ccc(Cl)cc1Cl)N(Cc1ccco1)C1CCS(=O)(=O)C1 (centres undefined) -2.82%
O=C(Cc1c(F)cccc1Cl)N1CCN(S(=O)(=O)c2cccc(F)c2)CC1 -1.72%
O=C(O)C1CC=CCC1C(=O)N1CCc2ccccc21 (centres undefined) 23.4%
O=C(C1CCCCC1)N1CCc2ccccc21 3.73%
CCN(CC)S(=O)(=O)c1ccc(OCC(=O)NC(=O)Cc2ccccc2)c([N+](=O)[O-])c1 1.51%
O=C(c1ccccc1)c1ccc(OCCO)cc1 -4%
C=C(c1ccc(OC)cc1)c1ccc(OC)cc1 13.2%
CC1(C)CC(=O)C(C=NCCCN2CCOCC2)=C(O)C1 -5.25%
CCc1cc2ccc(OC)cc2nc1SCC(=O)NNC(=O)c1ccco1 -10%
Cc1ccc(NC(=S)N(CCCN2CCOCC2)Cc2ccco2)cc1C -0.03%
COc1ccc(/C=C2/C(=N)N3C(=NC2=O)Sc2cc(S(C)(=O)=O)ccc23)cc1OC -1.27%
CN(C)c1ccc(/C=C2\C(=N)N3C(=NC2=O)Sc2cc(S(C)(=O)=O)ccc23)cc1 -44.5%
O=C(NCc1nnc(SCC(=O)N2CCc3ccccc32)o1)c1ccco1 1.79%
Cc1cccc(NCC(=O)N/N=C\c2c[nH]c3ccccc23)c1 21.4%
Cc1nc(N)sc1C(=O)N/N=C/c1cccnc1 3.64%
Cc1ccc(Nc2ncc3c(n2)CC(c2ccco2)CC3=O)c(C)c1 (centres undefined) 18.1%
O=C(CSc1nnnn1-c1ccccc1)Nc1ncc2c(n1)CC(c1ccccc1)CC2=O (centres undefined) 2.52%
Cc1cccc(Nc2ncc3c(n2)CC(c2ccco2)CC3=O)c1 (centres undefined) 3.03%
CCC(=O)Nc1ncc2c(n1)CC(c1ccco1)CC2=O (centres undefined) 31.8%
CC(C(=O)NC1=NCCS1)(C(F)(F)F)C(F)(F)F -4.2%
COc1ccc(CCNC(=O)CCCc2ccccc2)cc1OC 1%
Cc1ccc(C)c(OCC(=O)Nn2c(C)nc3ccccc3c2=O)c1 -5.76%
C=CCn1c(C)c(C(C)=O)c(N2CCCC2)nc1=S 1.72%
C=CCn1c(C)c(C(C)=O)c(N2CCOCC2)nc1=S 5.16%
O=C(NCC1CCCO1)c1ccc2nc(N3CCCCC3)sc2c1 (centres undefined) 1.36%
CC(Oc1ccc(Br)cc1)C(=O)Nc1ccncc1 (centres undefined) -0.96%
O=C(NNc1nc2c(F)cccc2s1)c1cc(=O)c2ccccc2o1 21.6%
COc1ccc(CNC(=O)c2cc(=O)c3ccccc3o2)cc1 4.03%
O=S(=O)(c1cccc(F)c1)N1CCN(C(=S)NCc2ccccc2)CC1 -4.04%
O=C(OCc1csc(-c2ccccc2)n1)c1ccc(O)cc1 -8.63%
O=C1c2ccccc2C(=O)N1CCCON1C(=O)c2ccccc2C1=O -6.06%
O=C1c2ccccc2C(=O)N1CCCCON1C(=O)c2ccccc2C1=O -9.96%
CCC(C)NC(=O)C(Cc1ccccc1)NS(=O)(=O)c1ccc2c(c1)CCC(=O)N2 (centres undefined) -0.93%
CC(C)=CC(=O)NCc1c(Cl)cccc1-n1cccc1 -7.14%
CCC(=O)NCc1c(Cl)cccc1-n1cccc1 -0.31%
CC(C)(C)c1cc(CCC(=O)N2CCNCC2)c(C(C)(C)C)cc1O -5.87%
Cc1ccc(S(=O)(=O)N2CCN(C(=O)c3cccc(-n4cccc4)c3)CC2)cc1 13.6%
O=C(c1cccc(-n2cccc2)c1)N1CCN(S(=O)(=O)c2ccccc2Br)CC1 -0.78%
CCc1cccc2c(SCC(=O)NCC3CCCO3)nc(-c3ccc(F)cc3)nc12 (centres undefined) -2.63%
O=C(NCCn1cc(SCc2ccccc2F)c2ccccc21)c1c(F)cccc1F 23.7%
CCN(CC)c1ccc(/C=N/N2C(=O)c3ccccc3C2=O)cc1 0.19%
CSc1ccc(/C=N/n2c(C)cc(C)cc2=O)cc1 -2.42%
